The entries come from a sample that favours the strongest signals as a whole.
Key:
Test in all cases: glycan array binding signal (z-score within array); higher = stronger binding
Settings in all cases: glycan notation: IUPAC condensed, linker removed
[1] = target: Fuc(a1-2)Gal(b1-3)GalNAc(a1-3)[Fuc(a1-2)]Gal(b1-4)GlcNAc
Outline: (§1)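 The binding signal is a Z-score computed within each array. Data were drawn from 3228 arrays in the Consortium for Functional Glycomics database, restricted to those with a known protein sequence. Scores were averaged over arrays of the same protein sequence at different concentrations or buffers, and over linkers, and negative values can be taken as non-binding.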

[2] = target: Fuc(a1-2)Gal(b1-3)GalNAc(b1-3)Gal
Outline: as §1

[3] = target: Fuc(a1-2)Gal(b1-3)GalNAc(b1-4)[Neu5Ac(a2-3)]Gal(b1-4)Glc
Outline: as §1

[4] = target: Fuc(a1-2)Gal(b1-3)GlcNAc(b1-2)Man(a1-3)[Fuc(a1-2)Gal(b1-3)GlcNAc(b1-2)Man(a1-6)]Man(b1-4)GlcNAc(b1-4)[Fuc(a1-6)]GlcNAc
Outline: as §1

[5] = target: Fuc(a1-2)Gal(b1-3)[Fuc(a1-4)]GlcNAc(b1-2)Man(a1-3)[Fuc(a1-2)Gal(b1-3)[Fuc(a1-4)]GlcNAc(b1-2)Man(a1-3)]Man(b1-4)GlcNAc(b1-4)GlcNAc
Outline: as §1

Fuc(a1-2)Gal(b1-4)Glc6S = target: Fuc(a1-2)Gal(b1-4)Glc6S
Outline: as §1

[6] = target: Fuc(a1-2)Gal(b1-4)GlcNAc(b1-2)Man(a1-3)[Fuc(a1-2)Gal(b1-4)GlcNAc(b1-2)Man(a1-6)]Man(b1-4)GlcNAc(b1-4)[Fuc(a1-6)]GlcNAc
Outline: as §1

[7] = target: Fuc(a1-2)Gal(b1-4)GlcNAc(b1-3)Gal(b1-4)GlcNAc(b1-2)Man(a1-3)[Fuc(a1-2)Gal(b1-4)GlcNAc(b1-3)Gal(b1-4)GlcNAc(b1-2)Man(a1-6)]Man(b1-4)GlcNAc(b1-4)GlcNAc
Outline: as §1

[8] = target: Fuc(a1-2)Gal(b1-4)[Fuc(a1-3)]GlcNAc(b1-3)GalNAc
Outline: as §1

[9] = target: Fuc(a1-2)Gal6S(b1-3)GlcNAc6S
Outline: as §1

[10] = target: Fuc(a1-2)[Gal(a1-3)]Gal(b1-4)GlcNAc(b1-3)[Fuc(a1-2)[Gal(a1-3)]Gal(b1-4)GlcNAc(b1-6)]GalNAc
Outline: as §1

[11] = target: Fuc(a1-2)[Gal(a1-3)]Gal(b1-4)[Fuc(a1-3)]Glc
Outline: as §1

[12] = target: Fuc(a1-2)[GalNAc(a1-3)]Gal(b1-3)GlcNAc(b1-6)GalNAc
Outline: as §1

[13] = target: Fuc(a1-2)[GalNAc(a1-3)]Gal(b1-4)Glc
Outline: as §1

[14] = target: Fuc(a1-2)[GalNAc(a1-3)]Gal(b1-4)GlcNAc
Outline: as §1

[15] = target: Fuc(a1-2)[GalNAc(a1-3)]Gal(b1-4)GlcNAc(b1-2)Man
Outline: as §1

[16] = target: Fuc(a1-3)[Gal(b1-4)]GlcNAc(b1-3)Gal(b1-4)[Fuc(a1-3)]GlcNAc
Outline: as §1

[17] = target: Fuc(a1-3)[Gal(b1-4)]GlcNAc(b1-6)GalNAc
Outline: as §1

[18] = target: Fuc(a1-3)[Gal3S(b1-4)]GlcNAc6S
Outline: as §1

Fuc(a1-4)GlcNAc = target: Fuc(a1-4)GlcNAc
Outline: as §1

Gal(b1-3)Gal = target: Gal(b1-3)Gal
Outline: as §1

Gal(b1-3)Gal(b1-4)GlcNAc = target: Gal(b1-3)Gal(b1-4)GlcNAc
Outline: as §1

[19] = target: Gal(b1-3)GalNAc(a1-3)[Fuc(a1-2)]Gal(b1-4)GlcNAc
Outline: as §1

[20] = target: Gal(b1-3)GlcNAc(b1-3)Gal(b1-4)GlcNAc(b1-6)[Gal(b1-3)GlcNAc(b1-3)]Gal(b1-4)Glc
Outline: as §1

[21] = target: Gal(b1-3)[Neu5Ac(a2-6)]GlcNAc(b1-4)Gal(b1-4)Glc
Outline: as §1

Gal(b1-4)Gal = target: Gal(b1-4)Gal
Outline: as §1

[22] = target: Gal(b1-4)GlcNAc(b1-2)Man(a1-3)[GlcNAc(b1-4)][Gal(b1-4)GlcNAc(b1-2)Man(a1-6)]Man(b1-4)GlcNAc(b1-4)GlcNAc
Outline: as §1

[23] = target: Gal(b1-4)GlcNAc(b1-2)[Gal(b1-4)GlcNAc(b1-6)]Man(a1-6)[Gal(b1-4)GlcNAc(b1-2)Man(a1-3)]Man(b1-4)GlcNAc(b1-4)GlcNAc
Outline: as §1

[24] = target: Gal(b1-4)GlcNAc(b1-2)[Gal(b1-4)GlcNAc(b1-6)]Man(a1-6)[Gal(b1-4)GlcNAc(b1-2)Man(a1-3)]Man(b1-4)GlcNAc(b1-4)[Fuc(a1-6)]GlcNAc
Outline: as §1

[25] = target: Gal(b1-4)GlcNAc(b1-3)Gal(b1-4)GlcNAc
Outline: as §1

B1: SabA (Helicobacter pylori) (protein)
chain: MGSSHHHHHHSSGLVPRGSHMENLYFQGEDNGFFVSAGYQIGEAVQMVKNTGELKNLNEKYEQLSQYLNQVASLKQSIQNANNIELVNSSLNYLKSFTNNNYNSTTQSPIFNAVQAVITSVLGFWSLYAGNYFTFFVGKKVGDSGQPASVQGNPPFKTIIENCSGIENCAMDQTTYDKMKKLAEDLQAAQTNSATKGNNLCALSGCAATDSTSNPPNSTVSNALNLAQQLMDLIANTKTAMMWKNIVISGVSNTSGAITSTNYPTQYAVFNNIKAMIPILQQAVTLSQSNHTLSASLQAQATGSQTNPKFAKDIYTFAQNQKQVISYAQDIFNLFNSIPAEQYKYLEKAYLKIPNAGSTPTNPYRQVVNLNQEVQTIKNNVSYYGNRVDAALSVARDVYNLKSNQAEIVTAYNDAKTLSEEISKLPHNQVNTKDIVTLPYDKNAPAAGQSNYQINPEQQSNLNQALAAMSNNPFKKVGMISSQNNNGA
glycan array binding signal (z-score) [1]: 0.026
glycan array binding signal (z-score) [2]: -0.181
glycan array binding signal (z-score) [3]: 0.208
glycan array binding signal (z-score) [4]: 1.55
glycan array binding signal (z-score) [5]: 3.91
glycan array binding signal (z-score) (Fuc(a1-2)Gal(b1-4)Glc6S): 0.21
glycan array binding signal (z-score) [6]: 2.49
glycan array binding signal (z-score) [7]: 0.579
glycan array binding signal (z-score) [8]: 2.43
glycan array binding signal (z-score) [9]: 3.74
glycan array binding signal (z-score) [10]: 2.78
glycan array binding signal (z-score) [11]: -0.48
glycan array binding signal (z-score) [12]: -0.962
glycan array binding signal (z-score) [13]: -0.596
glycan array binding signal (z-score) [14]: -0.145
glycan array binding signal (z-score) [15]: -0.319
glycan array binding signal (z-score) [16]: 1.26
glycan array binding signal (z-score) [17]: 1.95
glycan array binding signal (z-score) [18]: -0.083
glycan array binding signal (z-score) (Fuc(a1-4)GlcNAc): 2.89
glycan array binding signal (z-score) (Gal(b1-3)Gal): -0.298
glycan array binding signal (z-score) (Gal(b1-3)Gal(b1-4)GlcNAc): -0.637
glycan array binding signal (z-score) [19]: -0.576
glycan array binding signal (z-score) [20]: -0.24
glycan array binding signal (z-score) [21]: 0.532
glycan array binding signal (z-score) (Gal(b1-4)Gal): 0.204
glycan array binding signal (z-score) [22]: -0.111
glycan array binding signal (z-score) [23]: 0.291
glycan array binding signal (z-score) [24]: 0.877
glycan array binding signal (z-score) [25]: -0.924

— the supplement of paper PMC8728848
